# Results taken from PubChem BioAssay.
# Values without a mark were called inactive. How the calls were made is not given here.
# Target: Pantothenate synthetase (Mycobacterium tuberculosis (strain ATCC 25618 / H37Rv)) (UniProt P9WIL5)
# Test: Coupled enzyme confirmation of inhibitors against recombinant Mtb PanC (AID 375);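 further: 0% = full reaction with vehicle and 100% = no enzyme background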
# Conditions: coupled enzyme assay; at 10 µM, stronger effect = higher value
# Sequence of Pantothenate synthetase (Mycobacterium tuberculosis (strain ATCC 25618 / H37Rv)) (P9WIL5 whole entry, looked up): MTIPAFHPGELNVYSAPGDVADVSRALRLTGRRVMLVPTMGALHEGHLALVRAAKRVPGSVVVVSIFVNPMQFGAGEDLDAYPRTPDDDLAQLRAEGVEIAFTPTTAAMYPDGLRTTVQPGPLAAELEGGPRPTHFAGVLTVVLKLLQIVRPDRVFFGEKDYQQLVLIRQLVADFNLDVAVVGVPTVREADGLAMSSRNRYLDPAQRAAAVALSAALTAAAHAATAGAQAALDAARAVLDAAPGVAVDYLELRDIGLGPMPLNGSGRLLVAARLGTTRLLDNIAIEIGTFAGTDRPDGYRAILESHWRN
row,Compound,inhibition [%]
1,CCOc1ccc(-c2nnc(N)s2)cc1,0
2,CC1CCN(C(=O)C2CCN(S(=O)(=O)c3cnc[nH]3)CC2)CC1,5
3,CC(=O)c1cccc(S(=O)(=O)NCC(c2ccco2)N2CCCCC2)c1 (stereo not given),0
4,CCN(CC(=O)Nc1c(C(=O)OC)[nH]c2ccccc12)c1ccc2c(c1)OCO2,5
5,Cc1cccc(C2CC(c3ccc(Br)cc3)Nc3nc(N)nn32)c1 (stereo not given),0
6,Cc1ccc(S(=O)(=O)N2CCC(C(=O)N[C@@H](Cc3ccccc3)C(=O)O)CC2)cc1,0
7,Cc1nc(NCc2ccco2)c2oc3ccccc3c2n1,4
8,COC(=O)NCC(c1cccnc1)N1CCOCC1 (stereo not given),0
9,COc1ccc(N2C(=O)CC(N3CCCC4CCCCC43)C2=O)cc1 (stereo not given),0
10,CCn1c(=O)cc(SCC(=O)NCCN2CCN(Cc3ccccc3)CC2)c2ccccc21,0
11,O=C(Nc1cccnc1)c1ccc2c(c1)OCO2,0
12,CC(C)c1cc(C(=O)Nc2cccnc2)no1,3
13,COC(=O)CCn1nnc(-c2ccc(C)cc2)n1,1
14,CCCC(=O)Nc1ccccc1NC(=O)CN(C)S(=O)(=O)c1ccc(C)cc1,2
15,CCOc1ccc(N(CC(=O)NC2CCCC2)S(=O)(=O)c2c(C)[nH]c(=O)[nH]c2=O)cc1,0
16,O=S1(=O)C=CC(Nc2cccc(Cl)c2)C1 (stereo not given),0
17,CCOc1ccc(N(CC(=O)NC2CCCCC2)S(=O)(=O)c2c(C)noc2C)cc1,0
18,O=C(Cc1ccc(S(=O)(=O)N2CCCC2)s1)Nc1nc2c(s1)CCCC2,1
19,Cn1c(=O)c2c(ncn2CC(=O)OCC(=O)NC2CCCc3ccccc32)n(C)c1=O (stereo not given),3
20,CCCCOn1c(C)c(C(=O)OCC)c2c3nonc3ccc21,0

row,Compound,inhibition [%]
1,Cc1nc2ccc(S(=O)(=O)NCC(=O)N3CCCCC3)cc2s1,0
2,Cc1occc1-c1nnc(SCC(=O)NCC2CCCO2)n1C (stereo not given),7
3,CCn1c(SCC(=O)c2ccc(F)cc2)nnc1-c1ccoc1C,4
4,CC(=NCC1CCNCC1)C1=C(O)CC(C)(C)CC1=O,0
5,O=C(CSc1nc2ccccc2c(=O)n1CCC(=O)N1CCCCC1)NCc1ccccc1,0
6,CCCC(=O)Nc1ccc(OCC(O)CNC(C)C)c(C(C)=O)c1 (stereo not given),0
7,CC1(c2ccncc2)Nc2ccccc2-c2nc3ccccc3n21 (stereo not given),0
8,CCOC(=O)C(NC(=O)c1ccc(OC)cc1)(N1CCOCC1)C(F)(F)F (stereo not given),2
9,COc1ccc(S(=O)(=O)Cc2ccc(C(=O)N3CCOCC3)o2)cc1,7
10,CS(=O)(=O)N1CCCC(C(=O)NCCCN2CCc3ccccc3C2)C1 (stereo not given),2
11,CC(C)Cc1n[nH]c(=O)[nH]1,2
12,Cc1cc(C(=O)Nc2cccc(O)c2)c(C)o1,20
13,CCOC(=O)C1CCN(C(=O)c2ccc(Cl)c(Cl)c2)CC1,8
14,COc1ccc(-c2nc3cc(NC(=O)Cc4ccc(OC)c(OC)c4)ccc3o2)cc1,0
15,O=C(Nc1nc(-c2ccc(S(=O)(=O)N3CCCC3)cc2)cs1)C1COc2ccccc2O1 (stereo not given),0
16,Fc1cccc(-c2cc3nc4c(c(N5CCN(c6cnccn6)CC5)n3n2)CCCC4)c1,0
17,Cc1occc1-c1nc(-c2ccncc2)no1,3
18,O=C(CSc1nc2ccccc2s1)N1CCN(C(=O)c2ccco2)CC1,0
19,CCCn1c(N)c(C(=O)CSc2nnc(Cc3ccccc3)o2)c(=O)n(C)c1=O,2
20,CN(CC(=O)N1CCN(C2CCCCC2)CC1)S(=O)(=O)c1cccc2nsnc12,8
